Laboratory results published in PubChem BioAssay AID1159580 (chemical genetic matrix, 2015).
Out of some 5,500 compounds screened, about 2,000 (36%) were called active. Roughly 18% stayed inconclusive and do not appear here. Rule as the data show it: active = normalized growth mostly below about 0.91 (no sharp cut-off); inconclusive = no clear call, values can overlap the other calls; inactive = mostly above about 0.92. This is one part of the list.

Assay: chemical genetic growth profiling, strain panel (AID 1159580);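 also: tested at 20 µM; growth read once vehicle control cultures reached saturation at 30 °C; 1 = growth at the plate median or of vehicle wells; lower values mean less growth of the strain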
Conditions: S. cerevisiae deletion strains, growth OD

Measured: normalized growth

CNCC[C@H](Oc1ccc(C(F)(F)F)cc1)c1ccccc1
inactive: locus YAL040C, strain CLN3, stronger effect = lower value 0.981 | locus YCL061C, strain MRC1 (second series), stronger effect = lower value 0.985 | locus YDR150W, strain NUM1, stronger effect = lower value 0.993 | locus YDR363W, strain ESC2, stronger effect = lower value 1.01 | locus YER002W, strain NOP16, stronger effect = lower value 1.01 | locus YGR078C, strain PAC10, stronger effect = lower value 0.969 | locus YMR263W, strain SAP30, stronger effect = lower value 0.997 | locus YNL128W, strain TEP1, stronger effect = lower value 1.01 | locus YNL153C, strain GIM3, stronger effect = lower value 0.886 | locus YNL175C, strain NOP13, stronger effect = lower value 1 | locus YNL197C, strain WHI3, stronger effect = lower value 0.988 | locus YNL224C, strain SQS1, stronger effect = lower value 1 | locus YOR083W, strain WHI5 (second series), stronger effect = lower value 0.874 | locus YPL241C, strain CIN2, stronger effect = lower value 0.982
